An excerpt weighted towards active compounds, which were near 4% of everything screened.
697 NFkB inh: lowers PMA/ionomycin-induced NF-kB signal in 697 B cells; 697 B-cell NF-kB luciferase reporter, 16 h; inhibition, % at 4 µM; 0.33% of 330,000 active; AID 435022; in the data active = inhibition above about 35%
Gli-Sufu antag: blocks Gli-Sufu signaling in a luciferase reporter. 0.74% of 340,000 active. inhibition, % at 5 µM. AID 588413. Sufu-KO-LIGHT fibroblasts, Gli luciferase reporter luminescence;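 active = inhibition above about 55%, limit read from the data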;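 note: 0% = DMSO-treated cells and 100% = wells with medium but no cells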
Mdm2 MdmX PPI: inhibitors of human Mdm2/MdmX interaction. 3% of 330,000 active. AID 485346. inhibition, % at 8 µM. SaOS-2 split-luciferase Mdm2/MdmX complementation, luminescence;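 active = inhibition of at least 50% at 8 µM in the primary screen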
Target sequence (O15151 whole entry, looked up): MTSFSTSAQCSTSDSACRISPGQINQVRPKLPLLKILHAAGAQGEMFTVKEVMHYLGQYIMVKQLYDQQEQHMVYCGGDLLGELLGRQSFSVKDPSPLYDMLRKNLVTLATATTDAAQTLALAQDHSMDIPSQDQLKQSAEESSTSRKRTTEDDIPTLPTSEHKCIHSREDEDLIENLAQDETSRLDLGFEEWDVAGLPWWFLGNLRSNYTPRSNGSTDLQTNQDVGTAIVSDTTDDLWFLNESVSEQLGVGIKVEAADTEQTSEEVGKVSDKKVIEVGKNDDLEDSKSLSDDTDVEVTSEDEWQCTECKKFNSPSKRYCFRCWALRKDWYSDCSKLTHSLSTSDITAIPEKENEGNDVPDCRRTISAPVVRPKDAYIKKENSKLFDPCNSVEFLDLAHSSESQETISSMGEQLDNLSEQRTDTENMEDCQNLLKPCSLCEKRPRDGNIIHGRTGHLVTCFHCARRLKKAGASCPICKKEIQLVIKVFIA
Target sequence (Q00987 whole entry, looked up): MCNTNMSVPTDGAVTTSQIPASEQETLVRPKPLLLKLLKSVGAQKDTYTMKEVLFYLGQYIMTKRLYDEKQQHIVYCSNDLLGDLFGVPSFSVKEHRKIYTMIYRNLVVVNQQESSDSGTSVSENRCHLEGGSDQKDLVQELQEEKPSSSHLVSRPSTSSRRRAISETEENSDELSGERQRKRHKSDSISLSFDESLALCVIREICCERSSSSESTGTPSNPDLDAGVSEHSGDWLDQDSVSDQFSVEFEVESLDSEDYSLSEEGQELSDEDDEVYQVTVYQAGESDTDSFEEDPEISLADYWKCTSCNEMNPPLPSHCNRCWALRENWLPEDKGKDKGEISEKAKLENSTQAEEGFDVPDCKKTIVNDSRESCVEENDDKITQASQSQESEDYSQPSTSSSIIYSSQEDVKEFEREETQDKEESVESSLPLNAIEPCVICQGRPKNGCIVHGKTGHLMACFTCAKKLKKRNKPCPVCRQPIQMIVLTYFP
Jurkat NFkB inh: inhibitors of the PMA/ionomycin-induced NF-kB reporter in Jurkat cells; PMA/ionomycin-induced NF-kB luciferase reporter, luminescence; inhibition, % at 4 µM; 0.53% of 330,000 active; AID 435003; in the data active = inhibition above about 50%
Beta apoptosis: blocks beta cell apoptosis; INS-1E cytokine-induced death, ATP luminescence, 48 h; percent of positive-control rescue, neutral wells zero; protection from apoptosis, % (concentration not given with the values); 0.8% of 300,000 active; AID 435005;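 active = Every replicate reaches about 75%, or at least half do and their mean reaches it too, limit read from the data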;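 note: 0% = cytokine-treated negative control wells and 100% = positive control rescue; higher means more ATP so stronger rescue from cytokine killing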
Mdm2 MdmX conf: confirmation of human Mdm2/MdmX interaction inhibitors | Mdm2-MdmX binding, luminescent assay | 55% of 10,000 active | shares compounds with Mdm2 MdmX PPI | inhibition, % at 8 µM; in the data active = inhibition above about 40%
Full FLuc ctr: full-length luciferase inhibition in Mdm2/MdmX counter-screen. 77% of 6,200 active. inhibition, % at 8 µM. shares compounds with Mdm2 MdmX PPI. SaOS-2 full-length luciferase counterscreen, luminescence;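 active = mean inhibition at 8 µM reaching about 37%, which flags the compound as non-specific, limit read from the data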;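 note: p53-null SaOS-2 cells with luciferase driven by a doxycycline-inducible promoter; compound on cells about two nights before reading with doxycycline added after day one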
An asterisk follows results filed as active; · = not tested or not shown.

SMILES	697 NFkB inh	Gli-Sufu antag	Mdm2 MdmX PPI	Jurkat NFkB inh	Beta apoptosis	Mdm2 MdmX conf	Full FLuc ctr
Cc1ccc(S(=O)(=O)N2CCC(C(=O)Nc3nnc(C4CCCC4)s3)CC2)cc1	-1	14	18	5	-4	·	·
CCCCOc1ccc(C(=O)C(CN2CCOCC2)c2ccccc2)cc1 (centres undefined)	20	3	94*	8	67	74*	21
COc1ccc(C(=O)CC(Nc2ccc([N+](=O)[O-])cc2)c2ccc(Cl)cc2)cc1 (centres undefined)	8	-1	53*	1	16	15	·
COCCCN(C(=S)Nc1c(C)cc(C)cc1C)C(C)c1ccccn1 (centres undefined)	9	-7	7	-2	-1	·	·
CC(NC(=O)COC(=O)COc1ccc(C(=O)c2ccccc2)cc1)c1ccccc1 (centres undefined)	-10	·	7	4	-3	·	·
CC(=O)c1cccc(N(C(=O)c2ccco2)C(C(=O)NC2CCCCC2)c2ccc(C)o2)c1 (centres undefined)	21	29	0	-10	-4	·	·
CCn1c(=O)cc(OCC(=O)NCCc2ccc(OC)c(OC)c2)c2ccccc21	7	-4	27	12	5	·	·
CC(C)c1nc2sc3c(NCc4ccco4)ncnc3c2c2c1COC(C)(C)C2	-6	·	53*	4	2	33	·
COc1cccc(C2C3=C(N=c4s/c(=C\c5cccc(O)c5)c(=O)n42)c2ccccc2CC3)c1OC (centres undefined)	-1	2	68*	17	3	11	·
CC1=NOC(=O)/C1=C\c1ccc(-c2cc(Cl)ccc2Cl)o1	-2	-14	100*	36	101*	16	·
O=C(Cc1cccs1)Nc1ccc(F)c(F)c1	4	-20	10	6	0	·	·
O=C(Nc1nc(-c2ccccn2)cs1)c1ccco1	-12	-7	51*	3	32	24	·
CCOC(=O)c1ccc(NC(=S)NCc2ccco2)cc1	3	-32	-7	-7	0	·	·
Cc1cc(O)c(C(C)C)cc1C1(c2cc(C(C)C)c(O)cc2C)OC(=O)c2ccccc21	-16	2	100*	8	46	58*	22
CC(=O)Oc1ccc(N2C(=O)c3cccc4c([N+](=O)[O-])ccc(c34)C2=O)cc1	4	9	70*	8	·	5	·
CCn1c2ccccc2c2cnc(N=CN(C)C)c(C#N)c21	20	-14	76*	4	-17	87*	20
C=CCOc1ccccc1CNc1ccc2c(c1)OCCO2	-246	40	64*	-102	9	65*	69*
Cc1ccccc1NC(=O)c1ccc(N/N=C/c2ccccc2O)c([N+](=O)[O-])c1	2	21	74*	28	11	22	62*
CCn1nc(C)c(C(=O)Nc2cc(Oc3cc(C)cc(C)c3)cc([N+](=O)[O-])c2)c1C	-8	24	53*	26	14	60*	51*
NC(=O)Cc1ccc(C(=O)c2ccccc2)s1	-6	-4	10	5	-1	·	·
O=C(COc1ccc2ccccc2c1Br)N1CCCCC1	-54	-53	-41	-45	·	·	·
CCOCCCNC(=O)/C(C#N)=C/c1cc(OC)c(O)c([N+](=O)[O-])c1	-22	-2	24	13	9	·	·
Cc1c(-c2ccc(Cl)cc2)oc(=O)c2c(N)n(-c3ccccc3)nc12	-112	25	86*	-40	23	7	·
CCC(=O)Nc1nc(-c2ccc3c(c2)OCCO3)cs1	-173	-92	-195	-117	·	·	·
Cc1cccc(OCCC(=O)NNC(=O)c2ccoc2C)c1	-1	-12	14	5	-1	·	·
SMILES	697 NFkB inh	Gli-Sufu antag	Mdm2 MdmX PPI	Jurkat NFkB inh	Beta apoptosis	Mdm2 MdmX conf	Full FLuc ctr
CCOc1ccc(S(=O)(=O)N(C)CC(=O)NCc2ccc3c(c2)OCO3)cc1	13	-2	-2	13	1	·	·
CC1CCCCN1CCCNC(=O)c1cc(Br)c(Br)[nH]1 (centres undefined)	-12	13	-22	-1	2	·	·
CC(=O)N1CCOc2ccc(S(=O)(=O)N3CCCC(C)C3)cc21 (centres undefined)	-21	9	15	0	-2	·	·
COc1ccccc1N(Cc1ccccc1)S(=O)(=O)c1cccc(C(=O)NCC2CCCO2)c1 (centres undefined)	-17	0	-11	7	2	·	·
O=C(NC(=S)Nc1nc2c(s1)CSc1ccccc1-2)c1ccccc1	-25	37	68*	-3	17	8	·
CC(C)(C)C(=O)/C=c1\s/c(=C\c2ccc(-c3ccc([N+](=O)[O-])cc3)o2)c(=O)n1CC(=O)NC(N)=O	22	9	68*	1	2	58*	54*
COc1ccccc1C(=O)C1CCCN(C(=O)C2=CC(=O)CC(C)(C)O2)C1 (centres undefined)	16	-4	17	-4	0	·	·
COc1ccc(NS(=O)(=O)c2ccc3c(c2)NC(=O)CC(=O)N3)cc1OC	11	·	25	-2	-8	·	·
COc1ccc(NC(=O)CSc2nc3ccc(Nc4nc(N5CCOCC5)nc(N5CCOCC5)n4)cc3s2)cc1	1	-6	85*	-8	·	49*	37*
COc1cc(/C=C2\SC(=O)N(CCNC(=O)c3sc4cc(F)ccc4c3Cl)C2=O)cc(OC)c1OC	21	34	54*	12	8	-10	·
Cc1cc(NC(=O)CN2C(=O)NC3(CCCCCC3)C2=O)no1	22	-3	24	-4	-1	·	·
CCOC(=O)C1CCN(S(=O)(=O)c2cccc3nonc23)CC1	10	1	-1	-7	6	·	·
CC1CC(N(C(=O)c2ccco2)c2ccccc2)c2ccccc2N1C(=O)c1ccco1 (centres undefined)	-17	19	4	-9	0	·	·
CC1CCCCN1c1ncnc2ccccc12 (centres undefined)	-60	22	33	23	39	·	·
COc1ccc(C2CC(c3cccc(C(F)(F)F)c3)=NN2c2ccc(S(N)(=O)=O)cc2)cc1 (centres undefined)	16	11	87*	·	·	30	·

Assay outcomes: PubChem, several laboratories
